High-throughput results (PubChem BioAssay)
The list is not random: actives were taken first. Their share in the collection is about 4%.
D1 antagonist = antagonists of human D1 dopamine receptor; HEK293 TREx D1 cells, calcium flux, dopamine EC80; stronger effect = lower value; AID 504652; activity change, negative = inhibition, % at 10 µM; actives 3.2% (n = 360,000); P21728; in the data active = activity change below about -30%
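Allosteric or orthosteric antagonism assessed as attenuation of the calcium response to EC80 dopamine, added 180 s after compound, in induced HEK293 Trex D1 cells loaded with no-wash calcium dye.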
GRP78 ERSR act = inducers of ER stress response in human glioma cells; U87-MG GRP78 promoter luciferase reporter, 16 h; Potency, µM, most hits filed as activators; actives 0.02% (n = 420,000); AID 602332; active = well fitted activation curve with a large enough effect; note: series mostly up to about 76 µM; nearly all actives have a fitted effect of over 35% in size
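ERSR induction read as luciferase luminescence (Bright-Glo, 10 min at room temperature) in stably transfected human U87-MG glioma cells exposed to compounds for 16 h, using GRP78 as sensor.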
D1 PAM = potentiators of human D1 dopamine receptor; potentiation, % at 10 µM; HEK293 TREx D1 cells, calcium flux, dopamine EC20 potentiation; actives 0.036% (n = 360,000); AID 504651; P21728; in the data active = potentiation above about 30%
TRHR ag = TRH receptor (human) agonism; actives 0.18% (n = 360,000); P34981; AID 493084; activation, % at 2 µM; TRHR cells, calcium flux fluo-8, FDSS agonist mode
Target sequence (P34981 whole entry, looked up): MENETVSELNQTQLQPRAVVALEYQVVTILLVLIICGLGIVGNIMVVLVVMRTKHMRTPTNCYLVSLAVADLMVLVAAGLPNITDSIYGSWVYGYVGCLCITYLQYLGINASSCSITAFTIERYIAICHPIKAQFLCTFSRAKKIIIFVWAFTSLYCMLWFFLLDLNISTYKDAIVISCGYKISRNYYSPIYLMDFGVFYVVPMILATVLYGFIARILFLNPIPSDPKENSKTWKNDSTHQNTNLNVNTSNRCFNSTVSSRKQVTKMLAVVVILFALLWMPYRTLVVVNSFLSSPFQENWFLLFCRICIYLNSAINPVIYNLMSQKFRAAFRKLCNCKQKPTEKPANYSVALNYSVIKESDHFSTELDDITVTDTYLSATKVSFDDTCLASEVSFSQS
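Read-out: compound-evoked intracellular calcium rise in TRHR cells, fluo-8 dye, kinetic FDSS fluorescence at 1 s/cycle following a 10-cycle baseline. Cells cultured overnight before dye loading (30 min–1.5 h, RT).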
TRHR PAM = allosterically enhances the human TRH receptor. AID 493056. P34981. enhancement, % at 2 µM. actives 0.66% (n = 360,000). TRHR cells, fluo-8 calcium fluorescence, EC20 TRH enhancement; in the data active = enhancement above about 30%
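TRHR-expressing cells loaded with fluo-8 calcium dye were read kinetically (ex 480/em 530) during compound addition, then stimulated with an EC20 of TRH (10 nM final). Enhancement of the Gq-mediated intracellular calcium response was scored.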
D1 ag = human D1 receptor agonism | P21728 | HEK293 T-REx D1 cells, calcium flux, agonist mode | activation, % at 2 µM | actives 1% (n = 360,000)
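Agonism was scored from calcium flux recorded over 180 s (1 read/s) after pintool compound addition, following a 10-cycle baseline. Cells were inducible force-coupled HEK293 TREx D1, plated overnight at 30 C and loaded with no-wash calcium dye.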
Of the large screens only hits and unclear results are named; the others gave an inactive call; ! = not confirmed by another sample. Cut-off read from the data, not from the text of the source, unless noted: active = activation above about 30%; inactive = the rest.

CC/C=C(\C(=O)N[C@H]1C(=O)N2C(C(=O)OCOC(=O)C(C)(C)C)=C(COC(N)=O)CS[C@H]12)c1csc(N)n1	none (no result: D1 antagonist, D1 PAM, TRHR ag, TRHR PAM, D1 ag)
COC(=O)C(CC(=O)c1ccc(Cl)cc1)c1ccccc1 (stereo unspecified)	none (no result: D1 antagonist, D1 PAM, TRHR ag, TRHR PAM, D1 ag)
COc1ccc(C(=O)n2cc(C(=O)c3cc(C)ccc3O)cn2)cc1	none
CC(C)NC(=O)CSc1nnc(-c2ccco2)n1N	D1 antagonist -66.8
CCc1ccc(S(=O)(=O)c2cnc3ccc(OC)cc3c2N2CCCC(C)C2)cc1 (stereo unspecified)	D1 antagonist -56
Cc1onc(-c2c(F)cccc2Cl)c1C(=O)N(Cc1ccccc1)C(C)C	none
CC1CCc2nc3ncn(CC(=O)Nc4cccc(C#N)c4)c(=O)c3cc2C1 (stereo unspecified)	none
COc1ccc(NS(=O)(=O)c2cccc(C(=O)NC3CCN(Cc4ccccc4)CC3)c2)cc1	D1 antagonist -33
Cc1cc(C)nc(/N=C(\N)Nc2ccc(SC(F)F)cc2)n1	D1 antagonist -49.1, D1 ag 43.4
COc1ccc(N2C(=O)C3C4C=CC(CC4)C3C2=O)c([N+](=O)[O-])c1 (stereo unspecified)	TRHR PAM 39.0
COc1ccccc1N1CCN(Cc2cn[nH]c2-c2ccc(F)cc2)CC1	D1 ag 60
CNc1nc(Oc2ccccc2C(=O)OC)nc(SC)n1	D1 antagonist -40
CC1(C)CC(=O)C2=C(C1)NC(=O)CC2c1cc(F)ccc1F (stereo unspecified)	none
CN1C(=O)/C(=C/C=C2/CCCN2C)N(C)C1=S	none
COC(=O)CCC(=O)Nc1ccc(Cl)c(Cl)c1	none
CCOC(=O)c1ccc(NC(=O)CCn2c(=O)c3cccn3c3ccccc32)cc1	D1 ag 86
CC(=O)N1CCN(Cc2ccc(Br)s2)CC1	TRHR PAM 30
COc1ccc(-c2noc(CSc3nc4ccccc4c(=O)n3-c3ccc(C)cc3)n2)cc1	TRHR PAM 33
Cc1ccc(CCNC(=O)CCS(=O)(=O)c2cc3c(cc2C)NC(=O)CO3)cc1	D1 antagonist -86!
O=C(Nc1cccc(Cl)c1)c1ccc2c(=O)n3c(nc2c1)CCCCC3	none
CC1CCc2nc(NC(=O)CN3CCOCC3)sc2C1 (stereo unspecified)	D1 antagonist -34.0
Cc1ccc(C)c2c(C)ccnc12	none (no result: D1 antagonist, D1 PAM, TRHR ag, TRHR PAM, D1 ag)
COc1cc2c(cc1OC)C(c1ccccc1Cl)N(C)CC2 (stereo unspecified)	none
CC1=CC(C)(C)N(C(=O)CN2C(=O)CCC2=O)c2ccccc21	D1 antagonist -38
O=C(Cn1cc(CNCc2ccccc2)nn1)Nc1cc(C(F)(F)F)ccc1Cl	none (no result: GRP78 ERSR act)
Cc1ccc(S(=O)(=O)NCC(=O)NC2CCCCCC2)cc1	TRHR PAM 34
COc1ccc(CCCc2nnc(SCC(=O)Nc3ccc(C)c(C)c3)o2)cc1	D1 antagonist -32!
CCOC(=O)C(NC(C)=O)C(=O)Nc1ccc(C(C)C)cc1 (stereo unspecified)	TRHR PAM 39
C=CCSC1=N/C(=C\c2cccnc2)C(=O)N1c1ccc(OC)cc1	D1 antagonist -54
CCCCCCCCCCCCCCCCCCNC(=O)OC1CCN(C(=O)OC[C@H](COC(=O)N(Cc2cccc[n+]2CC)C(=O)c2ccccc2OC)OC)CC1	none (no result: D1 antagonist, D1 PAM, TRHR ag, TRHR PAM, D1 ag)
CN(C)C(=O)C(=O)c1c(-c2ccccc2)cc2ccccn12	none
CCS(=O)(=O)c1ccc(-c2csc(-c3ccc(Cl)cc3)n2)c(Cl)c1Cl	D1 antagonist -33
CC(C)c1ccc(C2NC(=O)c3ccccc3O2)cc1 (stereo unspecified)	none
O=C(Nc1nnc(-c2ccc3c(c2)CCCC3)o1)c1ccc(Cl)cc1Cl	D1 ag 36
O=C(NCc1ccncc1)Nc1cccc([N+](=O)[O-])c1	none
CCOc1ccc(OCCC(=O)OCC(=O)N(CC)c2c(N)n(Cc3ccccc3)c(=O)[nH]c2=O)cc1	none (no result: D1 antagonist, D1 PAM, TRHR ag, TRHR PAM, D1 ag)
CCc1ccc(C2C(C(=O)Nc3ccccc3OC)=C(C)Nc3c(C(=O)Nc4ccc(C)cc4)cnn32)cc1 (stereo unspecified)	none
Cc1ccc(C)c(N2CCN(C(=O)NCc3noc4ccccc34)CC2)c1	D1 antagonist -42
COc1cccc(-c2c(-c3cc(OC)cc(OC)c3)n(C)c3ccc(-c4cccc5[nH]ccc45)cc23)c1	none (no result: D1 antagonist)
Cc1ccc(C)c(N2CCN(C(=O)CN3C(=O)c4ccccc4C3=O)CC2)c1	D1 antagonist -35
O=C(N=NC(=O)c1ccc2c(O)n(CC3CCCO3)c(O)c2c1)c1cccnc1 (stereo unspecified)	none
CC(=O)N1CCc2cc(S(=O)(=O)N3CCN(S(=O)(=O)c4c(F)cccc4F)CC3)ccc21	none (no result: GRP78 ERSR act)
Cc1ccc(S(=O)(=O)CNC(=S)c2ccc3ccccc3c2)cc1	none
CCOc1ccc(CCNC(=O)COC(=O)c2ccc(S(=O)(=O)N3CCCC3)cc2)cc1OCC	D1 antagonist -37.5
COc1ccc(C(=O)NCc2nnc(SCC(=O)Nc3cc(C)cc(C)c3)o2)cc1OC	none
CCN(CC)S(=O)(=O)c1cc(C(=O)Nc2ccncc2)ccc1Cl	D1 antagonist -31
CCN(CC)c1ccc(/C=C/C2=C3C=CC=CC3NC=C2)cc1 (stereo unspecified)	none (no result: D1 antagonist, D1 PAM, TRHR ag, TRHR PAM, D1 ag)
Cc1ccccc1NNC(=O)C(=O)NNc1ccccc1C	none
C#CCOCCOCCOCCNc1nc(N2CCN(C(=O)Cn3cc(CCCCN)nn3)CC2)nc(N2CCN(C(=O)Cn3cc(CC(C)O)nn3)CC2)n1 (stereo unspecified)	D1 antagonist -32
CCCOc1ccc(C(=O)CCC(=O)OCC(=O)Nc2ccc(Oc3ccccc3)cc2)cc1	none (no result: GRP78 ERSR act)
C/C(CC(=O)Nc1cccc(Cl)c1Cl)=N\NC(=O)c1ccccc1C	D1 antagonist -43.1
Cn1c(C(=O)N2CCCC(C(=O)NCc3cccs3)C2)cc2sccc21 (stereo unspecified)	none
O=C(OCn1nnc2ccccc2c1=O)c1ccco1	none
Cc1cccc(-c2noc(-c3ccc(NCc4ccco4)c([N+](=O)[O-])c3)n2)c1	none
CCOC(=O)Cc1c(C(=O)OCC)nnc2c(-c3ccccc3)c(C)nn12	none
CCS(=O)(=O)N1CCC(C(=O)NCC2CCCO2)CC1 (stereo unspecified)	D1 antagonist -35.8
CCc1ccc(OCC(=O)NCCN(C)C)c(Br)c1	D1 antagonist -33.6
Cc1ccc(CS/C(Nc2ccccc2C)=C(\C#N)C(=O)NCc2ccco2)c(C)c1	D1 ag 30.2
CC(C)c1nc2c(c(=O)c3ccccc3n2C)c(=O)n1CCc1ccccc1	D1 ag 93
CC(=O)N1CCC(C(=O)Nc2nnc(C(C)C)s2)CC1	none (no result: D1 antagonist, D1 PAM, TRHR ag, TRHR PAM, D1 ag)
CCCCn1c(=N)n(CC(O)COc2ccc(C)cc2)c2ccccc21 (stereo unspecified)	none
COC(=O)/C=C/c1ccc(-n2cncn2)cc1	none
Nc1nc(NCc2cccc(Cl)c2)c2[nH]cnc2n1	none (no result: D1 antagonist, D1 PAM, TRHR ag, TRHR PAM, D1 ag)
Cc1c(/C=N\NC(=O)c2ccc(F)cc2)cnn1C	none
COc1ccc(CNc2oc(/C=C/c3cc(OC)c(OC)c(OC)c3)nc2C#N)cc1	GRP78 ERSR act 32µM, D1 ag 40
Cc1ccc(CNC(=O)COC(=O)c2ccc(S(=O)(=O)N3CCCC3)cc2)cc1	D1 antagonist -30.4
Cc1ccc2c(c1)C(c1ccncc1)=NNC(c1ccc(F)cc1)=N2	D1 antagonist -39
COc1ccc(C2CC2C(C)=O)cc1 (stereo unspecified)	none
